Rows were chosen to be rich in hits. Some 19% of all compounds tested hit in one or more screens of this group.
IL-1B inflam inh: qHTS for Inhibitors of Inflammasome Signaling: IL-1-beta AlphaLISA Primary Screen; activity change, % at 57.5 µM; 4.7% of 360,000 active; THP-1 LPS/ATP IL-1B secretion, AlphaLISA, 16 h; stronger effect = lower value; AID 743279, 2014; in the data active = activity change below about -50%; inconclusive = mostly about -30% to -49%
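Secreted IL-1B measured by AlphaLISA bead assay after 16 h compound exposure of THP-1 cells; compounds (final up to 57.5 uM) added 1 h before LPS (250 ng/mL) and ATP (1.25 mM) stimulation; lower signal means less secretion.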
TDP1 cell CPT: qHTS for Inhibitors of human tyrosyl-DNA phosphodiesterase 1 (TDP1): qHTS in cells in presence of CPT; chicken DT40 Tdp1-/-;hTDP1 cells + 20 nM CPT, ATP luminescence, 48 h; Potency, µM (top dose mostly 46.2 µM), for inactives: at the highest dose activity change, negative = growth inhibition, usual class: inhibitors; 12% of 420,000 active; AID 686979, 2013; note: potency is the fitted concentration of half-maximal effect; nearly all actives have a fitted effect of over 55% in size
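Chicken DT40 Tdp1-/- cells complemented with human TDP1, 400 cells/well, exposed to compounds plus 20 nM camptothecin for at least 48 h at 37 C; viability read as ATP content by CellTiter-Glo luminescence.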
HT1080 IDH1KD tx: qHTS for induction of synthetic lethality in tumor cells producing 2HG: qHTS for the HT-1080-IDH1KD cell line; HT-1080 IDH1 knockdown viability, ATP luminescence, 48 h; Potency, µM (highest dose often 46.1 µM), inactives show at the highest dose activity, negative = toxicity, most hits filed as cytotoxic; 2% of 360,000 active;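 note: potency is the fitted concentration of half-maximal effect; 0% = DMSO wells and -100% = cell-free medium wells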
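Cytotoxicity counter-line: IDH1KD HT-1080, 48 h, CellTiter-Glo. Curves classed by r2, magnitude and activity.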
HT1080-NT tox: qHTS for induction of synthetic lethality in tumor cells producing 2HG: qHTS for the HT-1080-NT fibrosarcoma cell line. HT-1080-NT fibrosarcoma viability, CellTiter-Glo ATP luminescence, 48 h. Potency, µM (top dose mostly 46.1 µM), inactives show top-dose activity, negative = less viability, most hits filed as cytotoxic. 1.6% of 360,000 active;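 note: NT is the 2HG producing partner of a matched IDH1 knockdown line; potency is the fitted concentration of half-maximal effect; 0% = DMSO-treated cells and -100% = media-only wells without cells; nearly all actives have a fitted effect of over 55% in size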
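Luminescent CellTiter-Glo readout after 48 hours of compound exposure at 37 degrees C defined viability of HT-1080-NT cells. Activity was normalized to DMSO wells and cell-free media wells; concentration-response curves were fitted and assigned curve classes.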
ELG1 DNA repair: qHTS screen for small molecules that inhibit ELG1-dependent DNA repair in human embryonic kidney (HEK293T) cells expressing luciferase-tagged ELG1. HEK293T ELG1-luciferase reporter, luminescence, 16 h; DNA damage induced by 5-fluorouridine. Potency, µM (titrated, usually from 46.1 µM), for inactives: at the top dose activity change, negative = inhibition, actives largely listed as inhibitors. 2.3% of 330,000 active; note: potency is the fitted concentration of half-maximal effect; nearly all actives have a fitted effect of over 55% in size
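Cells (2,000 per well) received 5-fluorouridine plus test compound or DMSO and were incubated 16 hr at 37 °C, 5% CO2. Luciferase activity was read by luminescence 30 min after ONE-Glo addition; signal suppression marked inhibition of damage-induced ELG1 function.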
DT40 TDP1 no CPT: qHTS for Inhibitors of human tyrosyl-DNA phosphodiesterase 1 (TDP1): qHTS in cells in absence of CPT. DT40 Tdp1-/- hTDP1 cells, no CPT, ATP luminescence, 48 h. Potency, µM (titrated, usually from 46.2 µM), for the others: at the highest dose activity change, negative = growth inhibition, actives largely listed as inhibitors. 15% of 420,000 active; note: potency is the fitted concentration of half-maximal effect; nearly all actives have a fitted effect of over 55% in size
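Seeded 400 DT40-hTDP1 cells/well (vehicle DMSO, no 20 nM CPT); pinned compounds; ≥48 hr at 37 °C; CellTiter-Glo luminescence as viability measure.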
* hit, by the source's call; i = inactive; ? = inconclusive; / = not tested or not shown. Unless noted, calls come from the whole dose curve; as a rule, active = well fitted curve in the direction sought with a large enough effect; inconclusive = small, poorly fitted or top-dose-only effect, or another doubt; inactive = no such curve, though single readings can be large; an effect the other way counts as inactive or inconclusive. Unless noted, % is set by controls: 0 for no effect and ±100 for the full control effect.

SMILES | IL-1B inflam inh | TDP1 cell CPT | HT1080 IDH1KD tx | HT1080-NT tox | ELG1 DNA repair | DT40 TDP1 no CPT
COc1ccc2c(c1)OC[C@H]1[C@H]2N2C(=O)CN(C)C(=O)[C@@]2(C)[C@H]1c1ccccc1 | 10 | ? | 13% | ? | 8% | -18%
Cn1ncc(Br)c1NC(=O)Nc1ccccc1 | 7 | -6% | -8% | -1% | 1% | -6%
O=C(CSc1nnnn1C1CCCCC1)N1c2ccccc2Sc2ccccc21 | 0 | ? | -7% | 0% | -5% | 21µM*
NC(=S)N/N=C1\CCOc2ccc(F)cc21 | ? | ? | ? | -8% | 0% | 16µM*
CC(C)(C)OC(=O)N1CCC(c2c(C(=O)N3CCN(c4ccccc4F)CC3)cnn2C(C)(C)C)CC1 | / | 23µM* | / | / | / | ?
COc1ccc(-c2noc3c2-c2nc(-c4ccccc4C)sc2CC3)cc1 | 53 | ? | ? | 13µM* | / | ?
COc1cc2c(cc1OC)C(c1ccccc1F)NCC2 (stereo not drawn) | -5 | -13% | 0% | 2% | -3% | ?
CCc1ccc(NC(=O)CC2C(=O)N(c3cccc(C)c3)C(=O)N2Cc2cccs2)cc1 (stereo not drawn) | / | 21µM* | / | / | / | 21µM*
O=C(CCl)N1CCCC1c1ccc2c(c1)OCCO2 (stereo not drawn) | -102* | 0.73µM* | 18µM* | 23µM* | ? | 1.2µM*
CC(=O)N1CCC2(CC1)CN(C(c1ccccc1)c1ccccc1)C2 | / | 1% | / | / | / | ?
CC(C)C(=O)NC(c1ccccc1)c1cc([N+](=O)[O-])c2cccnc2c1O (stereo not drawn) | 34 | 18µM* | 16µM* | ? | ? | ?
O=C(O)c1ccc(COc2ccccc2Cl)cc1 | -6 | -4% | -4% | 14% | ? | 1%
CCN(CC)CCN(CC(=O)Nc1c(C)cc(C)cc1C)C(=O)c1ccccc1 | -68* | -16% | -3% | -5% | 10% | 3%
COc1ccc(-c2nc(SC(C)C(=O)Nc3ccc(NC(C)=O)cc3)n[nH]2)cc1 (stereo not drawn) | -4 | 1% | 4% | 3% | ? | -19%
Nc1nccc(-c2nn(-c3ccc(Cl)cc3)ccc2=O)n1 | 3 | -11% | 1% | 6% | -11% | -15%
CCCOc1cccc(-c2cc(C(=O)N/N=C/c3cccnc3)c3ccccc3n2)c1 | i | 9.2µM* | ? | -16% | 16µM* | 8.2µM*
CCOC(=O)c1c(C)[nH]c(C(=O)Nc2ccc(NC(C)=O)cc2)c1C | 6 | -3% | 7% | 14% | -3% | 7%
CC1(C)CC(=O)C2=C(C1)OC(N)=C(C#N)C21C(=O)N(Cc2ccccc2Cl)c2ccccc21 (stereo not drawn) | 0 | ? | 1% | -1% | -18% | 23µM*
CCN(CC)S(=O)(=O)c1cccc(-c2nnc(SCCOc3ccccc3)o2)c1 | -13 | 16µM* | -8% | ? | ? | 21µM*
CCOc1ccc(C(=O)NCC(c2ccco2)N2CCOCC2)cc1 (stereo not drawn) | 2 | -16% | 2% | 5% | 3% | -6%
Cc1ccnn1CC(=O)N1CCOc2c(cc(-c3ncc(C(F)(F)F)cc3Cl)cc2OCC2CCCO2)C1 (stereo not drawn) | / | -1% | / | / | / | -24%
CN1CCN(C(=O)C(=O)Nc2c3c(nn2-c2ccc(F)cc2)CSC3)CC1 | / | 2% | / | / | / | -3%
COc1ccc(-c2sc3ccc(OC)cc3c2C#CCCO)cc1 | 0 | ? | -29% | -18% | -24% | ?
COC(=O)c1ccc(C(=O)OC)c(NC(=O)c2c(-c3ccccc3)noc2C)c1 | / | 6.5µM* | / | / | / | 6.5µM*

From PubChem BioAssay
